Among the test systems are DU-145 prostate; K-562 leukemia; MALME-3M melanoma; MDA-MB-231 breast; RXF 393 renal; SF-268 CNS; SF-295 CNS; SF-539 CNS; UACC-257 melanoma; M14 melanoma; HCT-15 colon; HT29 colon; SNB-75 CNS; SNB-19 CNS; U251 CNS; PC-3 prostate; SK-MEL-5 melanoma; UACC-62 melanoma; LOX IMVI melanoma; SK-MEL-28 melanoma.
Holding throughout (assay): NCI-60 one-dose screen, 48 h (100 = growth as untreated, 0 = no growth, -100 = all killed)
Holding throughout (conditions): 10 µM unless noted

The text below walks through data of PubChem BioAssay (NCI).

About 83,000 compounds went through this panel and 20% of them were active in at least one assay; those are over-represented in the sample as a whole.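 The test compound was applied at a single concentration to cells in 96-well plates for 48 hours, and percent growth was recorded.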 A number with no mark means an inactive call. Active and inactive are the calls of the source. Rule for the calls: active = growth percent below 10; inactive = the rest.

Turning to `C=C(C)[C@@H]1CC[C@]2(C(=O)N3CCN(C)CC3)CC[C@]3(C)[C@H](CC[C@@H]4[C@@]5(C)CC[C@H](OP(=O)(OCC)OCC)C(C)(C)[C@@H]5CC[C@]43C)[C@@H]12`, the growth with DU-145 prostate is 101%; in the experiment on K-562 leukemia it was 29.6%; with MALME-3M melanoma it was 106%; with MDA-MB-231 breast, 83.6%; in the experiment with RXF 393 renal, 59.5%; in the experiment on SF-268 CNS, 87.3%. Moreover, the growth was 89.4% in the experiment with SF-295 CNS; 84.8% with SF-539 CNS; 82.9% in the experiment on UACC-257 melanoma; 102% in the experiment with M14 melanoma; 60.2% in the experiment on HCT-15 colon; 76.1% in the experiment on HT29 colon. For the same compound, the growth with SNB-75 CNS was 89.7%; in the experiment with SNB-19 CNS, 90.9%; with U251 CNS, 78.8%; in the experiment on PC-3 prostate, 44.3%; with SK-MEL-5 melanoma, 69.7%; in the experiment with UACC-62 melanoma, 81.6%. The growth in the experiment on LOX IMVI melanoma was 44.6%; in the experiment on SK-MEL-28 melanoma it was 104%.

On to `CC(=O)/C(N=Nc1ccc2oc(=O)ccc2c1)=C(\C)O`, for which the growth with DU-145 prostate is 48.5%; in the experiment with K-562 leukemia, 9.96% (active); with MALME-3M melanoma, 58.3%; in the experiment with MDA-MB-231 breast it was 61.2%; in the experiment with RXF 393 renal it was 51.6%; in the experiment with SF-268 CNS, 45.7%. For the same compound, the growth in the experiment with SF-295 CNS was 22.5%; with SF-539 CNS it was 51.5%; with UACC-257 melanoma it was 37.5%; with M14 melanoma, 35.7%; in the experiment with HCT-15 colon it was 16.5%; in the experiment with HT29 colon it was 24.4%. Besides, the growth is 67.8% in the experiment with SNB-75 CNS; 29% in the experiment on SNB-19 CNS; 23.3% in the experiment on U251 CNS; 20.7% with PC-3 prostate; 9.01% (active) in the experiment with SK-MEL-5 melanoma; 33.8% with UACC-62 melanoma. Further, the growth is 19% with LOX IMVI melanoma and 47.3% in the experiment with SK-MEL-28 melanoma.

Consider `NS(=O)(=O)c1nnc(/N=C/c2c(O)[nH]c3ccccc23)s1`, for which the growth is 114% with DU-145 prostate; 110% with K-562 leukemia; 109% with MALME-3M melanoma; 92.3% with MDA-MB-231 breast; 118% with RXF 393 renal; 102% in the experiment on SF-268 CNS. For the same compound, the growth is 99.2% in the experiment with SF-295 CNS; 96.3% in the experiment with SF-539 CNS; 107% with UACC-257 melanoma; 94% in the experiment with M14 melanoma; 102% in the experiment on HCT-15 colon; 105% in the experiment on HT29 colon. Also, the growth was 81.2% with SNB-75 CNS; 105% in the experiment on SNB-19 CNS; 99.9% in the experiment with U251 CNS; 89.3% in the experiment on PC-3 prostate; 98.5% in the experiment on SK-MEL-5 melanoma; 97% with UACC-62 melanoma. For the same compound, the growth in the experiment on LOX IMVI melanoma was 100%; with SK-MEL-28 melanoma, 114%.

As for `CC(C)(C)Nc1nc2c(OCCc3ccccc3)cccn2c1-c1ccc([N+](=O)[O-])cc1`, the growth is 86.2% in the experiment with DU-145 prostate; 39.7% with K-562 leukemia; 83.6% in the experiment on MALME-3M melanoma; 80.9% in the experiment with MDA-MB-231 breast; 63.5% in the experiment on RXF 393 renal; 71.2% in the experiment on SF-268 CNS. In addition, the growth in the experiment on SF-295 CNS was 43.8%; in the experiment on SF-539 CNS, 76.5%; in the experiment on UACC-257 melanoma, 88.7%; in the experiment on M14 melanoma, 60.5%; with HCT-15 colon, 15.8%; with HT29 colon, 52.3%. Further, the growth in the experiment on SNB-75 CNS is 88.1%; with SNB-19 CNS, 78.4%; in the experiment with U251 CNS, 62.6%; with PC-3 prostate it was 49.1%; in the experiment with SK-MEL-5 melanoma it was 74.8%; in the experiment with UACC-62 melanoma, 57.5%. Further, the results for the growth in the experiment with LOX IMVI melanoma and in the experiment with SK-MEL-28 melanoma were 54.7% and 76.2%, respectively.

For the compound `O=C(N/N=C\c1ccc(F)cc1)c1ccc2nc(-c3ccc(Br)cc3)[nH]c2c1`, the growth is -22.1% (active) in the experiment with DU-145 prostate; 19.9% with K-562 leukemia; -49.9% (active) with MALME-3M melanoma; 60.6% with MDA-MB-231 breast; -12.3% (active) in the experiment on RXF 393 renal; 44.8% in the experiment on SF-268 CNS. The growth in the experiment with SF-295 CNS is 39.4%; in the experiment on SF-539 CNS it was 10.9%; in the experiment on UACC-257 melanoma, 74.5%; with M14 melanoma, 18.8%; in the experiment on HCT-15 colon, 22.2%; in the experiment on HT29 colon, -58.9% (active). Besides, the growth in the experiment with SNB-75 CNS was 53.7%; in the experiment with SNB-19 CNS, 23.2%; with U251 CNS it was -62.1% (active); in the experiment with PC-3 prostate, 40.4%; with SK-MEL-5 melanoma, 56.3%; in the experiment on UACC-62 melanoma, 49.2%. Also, the growth with LOX IMVI melanoma is -12.3% (active); in the experiment with SK-MEL-28 melanoma, 10.8%.

As to `CNC(=O)Nc1ccc(Nc2cc(-c3ccc(-n4cccn4)cc3)[nH]n2)c(C)c1`, the growth with DU-145 prostate is 105%; in the experiment with K-562 leukemia it was 95.5%; with MALME-3M melanoma, 125%; in the experiment on MDA-MB-231 breast it was 123%; with RXF 393 renal, 141%; with SF-268 CNS it was 103%. Moreover, the growth is 109% in the experiment with SF-295 CNS; 98.7% with SF-539 CNS; 115% with UACC-257 melanoma; 126% with M14 melanoma; 103% in the experiment on HCT-15 colon; 120% in the experiment with HT29 colon. In addition, the growth in the experiment on SNB-75 CNS was 123%; with SNB-19 CNS it was 97.6%; in the experiment on U251 CNS, 106%; in the experiment with PC-3 prostate, 107%; with SK-MEL-5 melanoma, 97.7%; in the experiment on UACC-62 melanoma, 114%. Also, the growth with SK-MEL-28 melanoma is 114%.

`COC(=O)c1cccc(NC2=CC(=O)C(C)=C(C)C2=O)c1`: the growth in the experiment with DU-145 prostate is 108%; with K-562 leukemia it was 69.3%; in the experiment on MALME-3M melanoma, 97.9%; in the experiment with MDA-MB-231 breast, 76.4%; in the experiment on RXF 393 renal it was 94.2%; with SF-268 CNS, 97.3%. Further, the growth in the experiment with SF-295 CNS is 115%; in the experiment with SF-539 CNS, 97.2%; in the experiment with UACC-257 melanoma, 86.9%; in the experiment with M14 melanoma it was 108%; with HCT-15 colon it was 93.8%; in the experiment on HT29 colon, 110%. Further, the growth is 93.4% in the experiment on SNB-75 CNS; 96.2% with SNB-19 CNS; 94.7% in the experiment with U251 CNS; 79.7% with PC-3 prostate; 96.3% in the experiment on SK-MEL-5 melanoma; 96.2% in the experiment with UACC-62 melanoma. In addition, the growth in the experiment with LOX IMVI melanoma is 61%; with SK-MEL-28 melanoma, 111%.

For the compound `C#CCN(C)CCCOc1ccc(NC(=O)CCCCCCCCC(=O)NO)cc1Cl`, the growth in the experiment with DU-145 prostate is 81.7%; with K-562 leukemia it was 40.7%; in the experiment on MALME-3M melanoma, 45.9%; in the experiment with MDA-MB-231 breast, 89.5%; with RXF 393 renal it was 37.3%; in the experiment on SF-268 CNS, 97.8%. Further, the growth with SF-295 CNS was 50.2%; in the experiment with SF-539 CNS, 74.5%; in the experiment with UACC-257 melanoma, 42.8%; with M14 melanoma, 72.9%; with HCT-15 colon it was 75%; in the experiment with HT29 colon, 67.8%. Further, the growth in the experiment on SNB-75 CNS is 63.4%; with SNB-19 CNS, 77.3%; in the experiment on U251 CNS it was 64.3%; in the experiment on PC-3 prostate, 73.9%; in the experiment on SK-MEL-5 melanoma it was 54.9%; in the experiment with UACC-62 melanoma it was 40.6%. Further, the growth is 4.6% (active) with LOX IMVI melanoma and 77% in the experiment with SK-MEL-28 melanoma.
